Drawing on PubChem BioAssay (NCI), this text covers growth for eight molecules.

SMILES strings stand for the structures. About 83,000 compounds went through this panel and 20% of them were active in at least one assay; those are over-represented in the sample as a whole.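 Values shown are percent growth following 48 h exposure of cells in 96-well plates to a single concentration of compound; below 10 was considered active.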 Unmarked numbers belong to inactive results. Active and inactive are the calls of the source.

Test systems include HCT-15 colon; HT29 colon; SNB-75 CNS; SNB-19 CNS; U251 CNS; PC-3 prostate; SK-MEL-5 melanoma; UACC-62 melanoma; LOX IMVI melanoma; SK-MEL-28 melanoma; SK-MEL-2 melanoma; EKVX NSCLC; SN12C renal; UO-31 renal; TK-10 renal; ACHN renal; CAKI-1 renal; A498 renal; CCRF-CEM leukemia; MOLT-4 leukemia.
What all share (assay): NCI-60 one-dose screen, 48 h (100 = growth as untreated, 0 = no growth, -100 = all killed)
Holding throughout (details): 10 µM unless noted

`CC(=O)Nc1ccc(C(=O)Nc2cc(-c3ccccc3)ccc2N)cc1`: the growth with HCT-15 colon was 85.7%; in the test on HT29 colon it was 50.7%; with SNB-75 CNS it was 60.4%; with SNB-19 CNS, 91.7%; in the test on U251 CNS it was 78.1%; in the test with PC-3 prostate, 64.7%. The growth in the test with SK-MEL-5 melanoma is 68.3%; in the test with UACC-62 melanoma it was 39.5%; in the test with LOX IMVI melanoma, 71.3%; in the test with SK-MEL-28 melanoma, 56.6%; in the test with SK-MEL-2 melanoma, 73.8%; in the test on EKVX NSCLC it was 71.4%. In addition, the growth in the test with SN12C renal was 84.2%; in the test on UO-31 renal it was 48.7%; in the test with TK-10 renal it was 59.5%; in the test with ACHN renal, 54.8%; in the test on CAKI-1 renal, 47.5%; with A498 renal, 83.9%. The growth in the test with CCRF-CEM leukemia was 80.1%; in the test with MOLT-4 leukemia, 64.8%.

As for `COc1cc(OC)c(/C=C/C(=O)c2ccc(Nc3ncnc4ccccc34)cc2)c(OC)c1`, the growth is 9.75% (active) with HCT-15 colon; -62.4% (active) with HT29 colon; -38.9% (active) in the test on SNB-75 CNS; 12.9% with SNB-19 CNS; -9.02% (active) in the test with U251 CNS; 12% in the test with PC-3 prostate. In addition, the growth in the test with SK-MEL-5 melanoma was -42.4% (active); in the test on UACC-62 melanoma, -50% (active); with LOX IMVI melanoma it was 3.48% (active); in the test with SK-MEL-28 melanoma, -26.4% (active); in the test on SK-MEL-2 melanoma, 7.01% (active); in the test with EKVX NSCLC, 2.86% (active). Besides, the growth in the test on SN12C renal was 25.3%; with UO-31 renal, -15.8% (active); with TK-10 renal, -17.9% (active); with ACHN renal, 22.8%; in the test with CAKI-1 renal, 17.8%; in the test on A498 renal, -26.4% (active). The growth with CCRF-CEM leukemia is 1.37% (active); in the test on MOLT-4 leukemia it was 12.7%.

As to `COc1ccc(C2CC(c3cccc(Nc4ccncc4)c3)=NN2c2cc(Cl)cc(Cl)c2)cc1` (stereo not given), the growth was -67.5% (active) in the test with HCT-15 colon; -17.5% (active) in the test on HT29 colon; 65.9% in the test on SNB-75 CNS; 91% in the test on SNB-19 CNS; -34.4% (active) with U251 CNS; 33.8% in the test on PC-3 prostate. For the same molecule, the growth was 67.5% with SK-MEL-5 melanoma; 99.6% in the test on UACC-62 melanoma; -52.7% (active) with LOX IMVI melanoma; -49.3% (active) with SK-MEL-28 melanoma; 91.1% with SK-MEL-2 melanoma; 81.9% with EKVX NSCLC. The growth in the test with SN12C renal is 70.8%; in the test with UO-31 renal, 53.7%; in the test on TK-10 renal, 63.2%; in the test with ACHN renal, 51.7%; in the test with CAKI-1 renal it was 33.3%; in the test on A498 renal, 95.7%. For the same molecule, the growth with CCRF-CEM leukemia was 7.35% (active); in the test on MOLT-4 leukemia, -2.82% (active).

Turning to `CCCCCCCCCCCCC1CCC/C=C\CCC(=O)O1` (stereo not given), the growth is 101% in the test with HCT-15 colon; 102% with HT29 colon; 84.6% in the test with SNB-75 CNS; 101% in the test on SNB-19 CNS; 110% in the test with U251 CNS; 87% in the test on PC-3 prostate. Besides, the growth is 104% in the test on SK-MEL-5 melanoma; 101% in the test on UACC-62 melanoma; 105% with LOX IMVI melanoma; 118% in the test with SK-MEL-28 melanoma; 96.2% in the test on SK-MEL-2 melanoma; 97.1% in the test on EKVX NSCLC. For the same molecule, the growth in the test on SN12C renal was 105%; with UO-31 renal it was 90.4%; in the test on TK-10 renal, 97.7%; with ACHN renal, 107%; with CAKI-1 renal, 111%; with A498 renal, 117%. For the same molecule, the growth in the test with CCRF-CEM leukemia was 76.4%; in the test on MOLT-4 leukemia it was -8.63% (active).

As for `CCOC(=O)c1c(O)cc(-c2ccccc2)cc1-c1sc(N(C)Cc2ccccc2)nc1Cl`, the growth was 101% with HCT-15 colon; 110% in the test on HT29 colon; 89.9% in the test with SNB-75 CNS; 101% in the test on SNB-19 CNS; 98% in the test with U251 CNS; 97% with PC-3 prostate. Further, the growth in the test with SK-MEL-5 melanoma is 101%; with UACC-62 melanoma it was 92.6%; in the test on LOX IMVI melanoma, 97%; in the test with SK-MEL-28 melanoma, 101%; with SK-MEL-2 melanoma, 101%; with EKVX NSCLC it was 101%. The growth in the test on SN12C renal is 97.3%; in the test on UO-31 renal it was 96.8%; with TK-10 renal, 108%; in the test on ACHN renal, 97.2%; in the test on CAKI-1 renal it was 87.9%; with A498 renal, 108%. Also, the figures for the growth in the test with CCRF-CEM leukemia and in the test on MOLT-4 leukemia were 96.3% and 94.4%, respectively.

For `O=c1[nH]nc(-c2ccc(Cl)cc2)cc1Cc1cccc([N+](=O)[O-])c1`, the growth was 105% in the test on HCT-15 colon; 116% in the test on HT29 colon; 110% in the test on SNB-75 CNS; 88.5% in the test with SNB-19 CNS; 92.1% in the test on U251 CNS; 91.1% in the test with PC-3 prostate. In addition, the growth is 79.3% with SK-MEL-5 melanoma; 74.3% in the test with UACC-62 melanoma; 93.5% in the test with LOX IMVI melanoma; 109% with SK-MEL-28 melanoma; 174% in the test with SK-MEL-2 melanoma; 39.8% in the test with EKVX NSCLC. The growth is 89.1% with SN12C renal; 71.7% with UO-31 renal; 147% with TK-10 renal; 98.3% in the test on ACHN renal; 80.8% with CAKI-1 renal; 106% in the test with A498 renal. For the same molecule, the growth is -7.68% (active) in the test with CCRF-CEM leukemia and 5.84% (active) in the test on MOLT-4 leukemia.

Consider `CSc1nnc2c(=O)n(C)c(=O)n(C)c2n1`, for which the growth with HCT-15 colon was 100%; with HT29 colon it was 111%; in the test on SNB-75 CNS it was 100%; with SNB-19 CNS, 97.5%; in the test with U251 CNS, 97.2%; with PC-3 prostate, 83.2%. Besides, the growth with SK-MEL-5 melanoma was 106%; with UACC-62 melanoma, 95.8%; with LOX IMVI melanoma, 83.5%; with SK-MEL-28 melanoma, 95.5%; with SK-MEL-2 melanoma, -28.8% (active); in the test on EKVX NSCLC it was 111%. Moreover, the growth in the test with SN12C renal was 96.1%; in the test with UO-31 renal, 88.9%; with TK-10 renal it was 99.9%; with ACHN renal, 98%; with CAKI-1 renal, 110%; with A498 renal, 88.7%. Further, the growth in the test with CCRF-CEM leukemia is 88.3%; in the test with MOLT-4 leukemia, 106%.

Turning to `COc1ccc(-c2nn(Cc3ccccc3)c3c2-c2oncc2CC3)cc1OC`, the growth was 93.4% in the test on HCT-15 colon; 108% with HT29 colon; 105% in the test on SNB-75 CNS; 104% with SNB-19 CNS; 93.1% in the test on U251 CNS; 86.6% with PC-3 prostate. Besides, the growth in the test with SK-MEL-5 melanoma is 102%; in the test on UACC-62 melanoma, 86.8%; in the test with LOX IMVI melanoma it was 86.2%; in the test with SK-MEL-28 melanoma, 105%; in the test on SK-MEL-2 melanoma, 125%; with EKVX NSCLC, 67%. Moreover, the growth in the test on SN12C renal is 85.8%; with UO-31 renal, 75%; in the test with TK-10 renal, 84.1%; in the test with ACHN renal, 90.9%; in the test with CAKI-1 renal it was 81.8%; in the test with A498 renal, 57.4%. For the same molecule, the growth was 98.3% with CCRF-CEM leukemia and 67.2% with MOLT-4 leukemia.
